Data published in PubChem BioAssay AID576 (NMMLSC, 2007).
Out of some 24,000 compounds screened, about 150 (0.62%) were called active.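 Rule for the calls: active = fluorescence ratio above 2.44, which is 1 plus 3 SD of all ratios; inconclusive = signal too bright to measure linearly, ratio around 10 or more; inactive = fluorescence ratio below 2.44.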 The list comes from a sample in which actives are over-represented; it also holds similar structures and randomly drawn compounds.

Test: compound autofluorescence on Jurkat cells, primary screen, artefact control for VLA-4 allosteric ligand project, cell-based, flow cytometry (AID 576);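 note: green fluorescence of cells measured with 488 nm excitation and 530 nm emission; tested at 10 µM compound in the well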
Settings: stronger effect = higher value, 1 = vehicle-only cell background

Fluorescence ratio, inactive:
O=S1(=O)CCN2C(=N1)SC1=C2CCN(Cc2ccccc2)C1 0.99
CCC1CCCCN1CCNS(=O)(=O)c1ccc2c(c1)CCN2C(C)=O (configuration not stated) 1.02
Cc1ccc(NC(=O)CCNS(=O)(=O)c2ccc3c(c2)oc(=O)n3C)cc1C 1.08
COC(=O)Cn1cc(C(=O)c2cccs2)c2ccccc21 0.93
Nc1nonc1-c1nc2ccccc2n1CCC(=O)O 1.57
CCN(CC(=O)Nc1ccc2c(c1)OCCO2)Cc1cc(=O)oc2cc(C)c(C)cc12 1.06
O=C(CC1N=C2c3ccccc3N=C(SCc3ccccc3Cl)N2C1=O)NCc1ccco1 (configuration not stated) 1.18
CCCS(=O)(=O)C(=C1Nc2ccccc2N1)S(=O)(=O)CCC 1.04
CCn1ncc(C2=NOC(C(=O)N3CCN(c4ccccc4)CC3)C2)c1C (configuration not stated) 1.1
CCN1C(=O)/C(=C2/Sc3ccccc3N2CCCS(=O)(=O)O)SC1=S 1
Cc1ccc2cccc(O)c2[n+]1[O-] 1.03
Cc1occc1C(=O)Nc1nnc(C2CCCCC2)s1 0.94
CCOc1cc2[nH]c(=O)n(CCC(=O)NCc3ccc(OC)cc3)c(=O)c2cc1OCC 0.94
CC1CCN(Cc2nc3c(c(=O)n(C)c(=O)n3C)n2Cc2cccc3ccccc23)CC1 1.06
CCOc1ccc(-n2c(SC(C)C(=O)OC)nc3c(c2=O)SCC3)cc1 (configuration not stated) 1.09
CC(C)C[C@H](NC(=O)[C@@H]1O[C@H]1C(=O)O)C(=O)NCCCCN=C(N)N 0.97
COc1cc(-n2c(C)nc3cc(C(=O)NCc4ccco4)ccc32)cc(OC)c1OC 1.05
CCOC(=O)Cn1c(=O)oc2cc(S(=O)(=O)NCC3CCCO3)ccc21 (configuration not stated) 1.88
CC(=O)c1c(C)[nH]c(C(=O)NCCCN2CCCC2)c1C 0.97
CCOC(=O)N1CCC(O)(c2cc(C)c(C)cc2C)CC1 0.98
Cc1oc(C)c(C(=O)NCCCC(=O)O)c1C(=O)NCCCC(=O)O 1.08
Cc1cc(NS(=O)(=O)c2ccccc2)no1 0.95
O=C(CN1CCN(CC(=O)Nc2ccc3c(c2)OCO3)CC1)Nc1ccc(F)cc1 0.97
COc1cccc(-c2nc3n(n2)C(c2ccccc2Cl)C(C(N)=O)=C(C)N3)c1 (configuration not stated) 1.01
CC(=O)c1c(C)c[nH]c1C 1.09
O=C(O)C1CCN(S(=O)(=O)N2CCOCC2)CC1 1
CCc1c(C)c2c(C)[nH]nc2oc1=O 1.2
